aSyn 5UTR act = Activators via SNCA 5'UTR binding, MLPCN. alpha-synuclein 5'UTR reporter, activators screen. activity score, % (tested at 7.5 µM), hits read low. 7.1% of 300,000 active. AID 1814, 2009; in the data active = activity score below about -60%
Hits are given with their value; n = inactive. These entries were drawn from the full list.

SMILES	aSyn 5UTR act
CCSc1nnc2c(n1)[nH]c1c(C)cccc12	-208
Cc1ccc2nc(Cl)c(-c3ccccc3)cc2c1	n
Clc1ccc(OCc2cn3ccccc3n2)c2ncccc12	-158
CC12COC3(C(=O)Nc4ccc5ccccc5c4)CC1CCC32C (stereo not drawn)	-144
Cc1ccccc1/C=N/Nc1nc2ccccc2[nH]1	-114.8
Cc1ccc(NCCC(=O)c2ccccc2)cc1Cl	-133.9
C=CCOc1ccc(C(=O)Nc2ccc(OCC)cc2)cc1	-70
COc1cc(C(=S)N2CCCC2)ccc1OCc1ccccc1	-67
O=C(Nc1ccccc1)c1ccc(CSc2ccccn2)cc1	-102
O=[N+]([O-])c1ccccc1/C=N/N1CCN(Cc2ccccc2)CC1	-101
C=C(C)CSc1nnc(-c2ccc(OC)cc2)n1N	-103
COc1cccc(N/N=C/c2cccc(Br)c2O)c1	-117
Cc1cc(C(=O)OCC(=O)N2CCc3ccccc32)c(C)o1	-163
CCn1c(C)cc(O)c(C(=O)Nc2cccc(Cl)c2)c1=O	-96
Cc1ccc(-c2nc3ccccc3n3nnnc23)cc1	-249
O=C(CSc1nc2ccccc2o1)Nc1ccc(N2CCOCC2)c(Cl)c1	-164.9
Cc1ccc(OCc2ccc(C(=O)N3CCOCC3)cc2)cc1C	-65.5
CCCCc1c(C)[nH]c2nc3ccccc3n2c1=O	-97.4
COc1ccc2c(CC(=O)N3CCc4ccccc43)coc2c1	-104.5
CNC(=S)Nc1ccc(Nc2ccccc2)cc1	-95
Cc1ccccc1C(=O)Nc1nnc(SC(C)C)s1	-96.6
O=S(=O)(c1ccc(Cl)cc1)N1c2ccccc2Oc2nc3ccccc3nc21	-96.4
O=C(Nc1nccs1)c1ccc(N2CCOCC2)c([N+](=O)[O-])c1	-80.2
CC1=CC(C)(C)Nc2ccccc21	n
COc1ccc(OC(=O)Nc2ccccc2)cc1	-92.2
SMILES	aSyn 5UTR act
c1ccc(CCCc2nc(-c3ccccn3)no2)cc1	-70
S=C(Nc1ccccc1Cl)N1CCC(c2ccccc2)C1 (stereo not drawn)	-119.8
O=C(COc1ccccc1Br)Nc1ccc2c(c1)OCCCO2	-133
COc1ccc(NC(=O)c2ccc3snnc3c2)cc1	-107
COc1ccccc1CCNC(=O)c1ccoc1C	-71.5
Cc1cc(C)n(-c2nc(Nc3ccccc3C(F)(F)F)nc(-n3nc(C)cc3C)n2)n1	n
CCN1C(=S)SC(=O)C1=C1C=C(C)N(CCO)C(C)=C1	-165.2
CC(=O)C1=C(C)OC(N)=C(C#N)C1c1cc2cc(C)c(C)cc2nc1Cl (stereo not drawn)	-68.4
Nc1cccn2c(-c3ccc(Cl)c(Cl)c3)cnc12	-183.2
Cc1ccc(OCC(=O)Nc2ccc3c(c2)nc(CCN2CCN(C)CC2)n3C)cc1	n
Cc1ccc(-c2cc(C(=O)Nc3ccc4c(c3)OCCO4)c3ccccc3n2)cc1	-74.3
COc1ccc(/C(C#N)=C/c2cccnc2)cc1	-70.6
Cc1ccc(C2=NN(S(C)(=O)=O)C(c3cccs3)C2)cc1 (stereo not drawn)	-146.0
COc1ccc(NC(=O)c2ccccn2)cc1OC	-88
C=CCNc1nc(Cl)nc(Nc2ccccc2)n1	-72
CCOc1ccc(-c2csc(NNC3=NCCCCC3)n2)cc1	-88
O=C(Nc1nc(-c2ccccc2)cs1)c1ccco1	-98.2
O=C(COC(=O)c1cccc(O)c1)c1ccccc1	-69
CCN(CC)c1ccc(NC(=O)c2cnn(CC)c2)cc1	-94.8
O=C(Nc1ccccc1)c1cnc[nH]1	-68
Cc1cc(NC(=O)COc2ccccc2)ccc1Cl	-96
COc1cc(C=O)ccc1OS(=O)(=O)c1ccccc1[N+](=O)[O-]	-119
Cc1ccc(Nc2nc(CSc3nnnn3C)cs2)cc1	-103.4
O=C(NC1CCCCC1)c1cc(-c2ccccc2O)on1	-145
Cc1c(O)ccc(C(=O)COc2ccc(F)cc2)c1O	-154
SMILES	aSyn 5UTR act
O=C(Nc1cccnc1)c1ccc(-c2ccccc2)cc1	-163
COc1ccc2o/c(=N/NC(=O)c3cccs3)c(C(N)=O)cc2c1	-156.8
COc1cccc(NC(=O)c2cccc(OC)c2OC)c1	-168
O=C(CSc1nnnn1Cc1ccccc1)c1ccccc1	-66.9
CC(C)Oc1cccc(C(=O)NC(=S)Nc2cccnc2)c1	-114
OCc1cn(-c2ccccc2)nc1-c1ccc2c(c1)OCCO2	-133
Cc1nc2c(s1)sc1ccccc12	-76.1
Cc1cc(/C=C(\C#N)C(=O)Nc2ccccc2F)c(C)[nH]1	-129
N#CC1=C(N)Oc2cc(N)ccc2C1c1cccc(F)c1 (stereo not drawn)	-137
CCOc1ccc(C(=O)NCc2cccs2)cc1	-105
COc1ccc(-c2nc(C#N)c(NCC3CCCO3)o2)cc1OC (stereo not drawn)	-74
C/C(NC(=O)c1cccs1)=C1\C(=O)C[C@@H]2[C@H]1C2(C)C	-118
CCc1ccc(NC(=O)c2cnn3ccccc23)cc1	n
O=C(Nc1ccc2oc(-c3ccc(Cl)c(Cl)c3)nc2c1)c1ncn[nH]1	-168.4
CC(/C=N/NC(=O)Cc1cccs1)=C\c1ccccc1	-155.6
CCOC(=O)C1(Cc2cccc(OC)c2)CCCN(C(=O)c2cc(C)oc2C)C1 (stereo not drawn)	-71
Cc1ccccc1/C=N/N1CCN(c2ccccc2)CC1	-131
Oc1ccc(/C=N/n2cc(-c3ccccc3)[nH]c2=S)cc1	-92.0
Cc1ccc2cc(C3C(C#N)=C(N)Oc4c3ccc3cccnc43)c(=O)[nH]c2c1 (stereo not drawn)	n
CC(C)c1cc(CNC(=O)CCc2nnc(CCCc3ccccc3)o2)on1	-77
COc1cc(/C=C(\C#N)c2nc3ccccc3[nH]2)ccc1OC(=O)c1ccco1	-174.2
C/C(=N\Nc1ccc([N+](=O)[O-])cc1)c1ccc2c(c1)OCO2	-119
O=C(O)c1nc2ccccc2nc1C(=O)O	-166.1
COc1cccc(NC(=O)C(=O)NCc2ccncc2)c1	-100
O=C(c1ccc(COc2ccccc2Br)cc1)N1CCCCC1	-77
SMILES	aSyn 5UTR act
Cc1ccccc1OCC(=O)NC1CCCCCCC1	-65
Cc1ccc(C(=O)/C=C/Nc2ccccn2)cc1	n
COc1ccc(-c2nc3nc(C)cc(C)n3n2)cc1	-135
COc1ccc2nc(NC(=O)C34CC5CC(CC(NC(C)=O)(C5)C3)C4)sc2c1	-94.4
O=C(CNC(=O)c1ccccc1F)N/N=C/c1cccs1	-94
O=C(N/N=C/c1cccnc1)c1ccc(NC(=O)C(c2ccccc2)c2ccccc2)cc1	n
Cc1cccn2cc(CSc3ccccc3N)nc12	-117.2
Cc1nc(/C=C/c2ccccc2)cc(/C=C/c2ccccc2)n1	-104
Cc1ccc2oc(-c3ccco3)cc(=O)c2c1	-171
O=C1c2ccccc2CN1CCSC(=S)N1CCSCC1	-109.4
COc1ccccc1N1CCN(/N=C\c2ccc(C)o2)CC1	-98
COc1cccc(NC(=O)c2ccn(C)n2)c1	-73
Cc1ccc(S(=O)(=O)c2nc(S(=O)(=O)c3ccc(C)cc3)c(N3CCN(CCO)CC3)s2)cc1	-64
CC(/C=N/NC(=O)c1ccc2nc(C)[nH]c2c1)=C\c1ccccc1	-67
